This note sets out measurements from PubChem BioAssay (NCATS).

Inconclusive results are not listed. Where a call stands in place of a potency, no number is given. Activity calls are given as the source filed them. Calls follow the shape of the dose curve; as a rule, active = well fitted cell-killing curve with a large enough effect; inconclusive = small, poorly fitted or top-dose-only effect; inactive = flat fitted curve, though single readings scatter.

The first assay can be described thus: Vero cells viability qHTS for Zika virus inhibitors (AID 1347167). To be noted: cytotoxicity counter-screen (Zika); series mostly up to 45.9 µM. In a few lines: (§1)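 Compounds were tested in concentration series on cells grown in DMEM containing 4% FBS. After 24 to 48 hours, cellular ATP was measured by luminescence with CellTiter Glo.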
Background: In qHTS, concentration-response curves come from the screen itself.
As to `CNC(=O)c1cc2c(cn1)[nH]c1ccccc12`, the Potency result was “inactive”.

For `CCc1ccc2c(-c3cccc(Cl)c3)nc(=O)n(CC)c2n1`, the Potency entry is “inactive”.

As to `Cc1cccc(C(=O)NCN2CCN(c3ccccc3C#N)CC2)c1`, the Potency entry is “inactive”.

Turning to `Cn1c(=O)c2[nH]c(-c3ccc(S(=O)(=O)O)cc3)nc2n(C)c1=O`, the Potency entry was “inactive”.

A further assay can be described thus: HepG2 cells viability qHTS for Zika virus inhibitors (AID 1347168). The settings on record: Zika counter-screen; series mostly up to 45.9 µM. In a few lines: as §1
Take `CNC(=O)c1cc2c(cn1)[nH]c1ccccc12`: the compound was classed as inactive.

For `CCc1ccc2c(-c3cccc(Cl)c3)nc(=O)n(CC)c2n1`, the outcome was inactive.

For `Cc1cccc(C(=O)NCN2CCN(c3ccccc3C#N)CC2)c1`, the compound was called inactive.

Turning to `Cn1c(=O)c2[nH]c(-c3ccc(S(=O)(=O)O)cc3)nc2n(C)c1=O`, the call was inactive.
